Reference: PubChem BioAssay (NCATS)
Results filed as inconclusive are left out. A call without a number means that no potency is given here. Activity calls are given as the source filed them. The call rests on the fitted dose curve; in most records, active means well fitted curve in the direction sought with a large enough effect; inconclusive means small, poorly fitted or top-dose-only effect, or another doubt; inactive means no such curve, though single readings can be large; an effect the other way counts as inactive or inconclusive.

Assay: Quantitative High-Throughput drug screen in 47 multiple myeloma cell lines against the NCATS MIPE library collection: JIM3_ECACC cell viability assay (AID 1918963; further: nearly all actives have a fitted effect of over 35% in size)
Settings: JIM3 myeloma viability, CellTiter-Glo ATP, 48 h; series mostly up to 45.8 µM
Outline: (§1)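 Viability readout: CellTiter-Glo luminescence following 5 min room-temperature incubation with reagent. Prior exposure: 48 h, 37C, humidified 5% CO2, 500 cells per well.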
Potency means the concentration at half of the fitted maximal effect.

Row | Compound | Potency
1 | CCC1=C[C@@H]2CN(C1)Cc1c([nH]c3ccccc13)[C@@](C(=O)OC)(c1cc3c(cc1OC)N(C)[C@@H]1[C@@](O)(C(=O)OC)[C@H](OC(C)=O)[C@]4(CC)C=CCN5CC[C@]31[C@@H]54)C2 | 0.0148 µM (active)
2 | c1ccc2c(CCNc3ccc(Nc4ccncc4)cc3)c[nH]c2c1 | 16.6 µM (active)
3 | CC(C)(O)CCc1ccc(OCc2cc(-c3cccc(OC(F)F)c3)c3ncccc3c2)cc1 | inactive
4 | Nc1ccn([C@@H]2CS[C@H](CO)O2)c(=O)n1 | inactive
5 | N#Cc1c(O)c2c(-c3ccc(-c4ccccc4O)cc3)csc2[nH]c1=O | inactive
6 | Nc1ccc(S(=O)(=O)Nc2ncccn2)cc1 | inactive
7 | CCC(=C(c1ccccc1)c1ccc(OCCN(C)C)cc1)c1ccccc1 | 23.5 µM (active)
8 | Cc1ccc(S(=O)(=O)Nc2cc(Cl)ccc2C(=O)Nc2nc(-c3ccccc3)cs2)cc1 | 5.26 µM (active)
9 | COc1ccc2c(OCc3nnc4ccc(-c5ccccc5)nn34)ccnc2c1 | inactive
10 | O=C1CCC[C@@H]2[C@H]3CCC[N+]4([O-])CCC[C@@H](CN12)[C@@H]34 (stereo partly specified) | inactive
11 | CCCCCN(CCC12CC3CC(CC(C3)C1)C2)C(=O)NCCCc1ccncc1 | 20.9 µM (active)
12 | O=C(O)Cn1nnc(-c2cc(N3CCC(Oc4cc(F)ccc4Br)CC3)no2)n1 | 16.6 µM (active)
13 | O=C(O)c1ccc2cc(-c3ccc(O)c(C45CC6CC(CC(C6)C4)C5)c3)ccc2c1 | 3.72 µM (active)
14 | COc1cccc(Nc2c(C(N)=O)cnc3c(C)cc(S(=O)(=O)c4cccc(C(=O)N(C)C)c4)cc23)c1 | inactive

Assay: Quantitative High-Throughput drug screen in 47 multiple myeloma cell lines against the NCATS MIPE library collection: JIM1_ECACC cell viability assay (AID 1918964)
Settings: JIM1 myeloma viability, CellTiter-Glo ATP luminescence, 48 h; series mostly up to 45.8 µM
Outline: as §1

Row | Compound | Potency
15 | CN[C@H]1CCc2cc(OC)c(OC)c(OC)c2-c2ccc(OC)c(=O)cc21 | inactive
16 | CN(C)CC(C)(C)CNc1nn2c(-c3ccccc3)nnc2cc1C1CCC1 | 2.09 µM (active)
17 | Nc1nc(-c2nn(Cc3ccccc3F)c3ncccc23)nc(N)c1N1CCOCC1 | inactive
18 | O=C(O)CO.[NH2-].[NH2-].[Pt+2] | inactive
19 | CC(C)c1cc(-c2n[nH]c(=O)n2-c2ccc3c(ccn3C)c2)c(O)cc1O | 0.0148 µM (active)
20 | C=C1C(=CC=C2CCCC3(C)[C@@H]([C@H](C)C=CC=CC(O)(CC)CC)CC[C@@H]23)C[C@@H](O)C[C@@H]1O (stereo partly specified) | 16.6 µM (active)
21 | O=C(O)[C@H](Cc1c[nH]c2ccccc12)N1C(=O)c2ccccc2C1=O | inactive
